# Measurements: PubChem BioAssay (NCI)
# About 83,000 compounds went through this panel and 20% of them were active in at least one assay; those are over-represented in the sample as a whole.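 In brief: 96-well plates, 48 h treatment, single concentration, percent growth endpoint.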 A number with no mark means an inactive call. The source made the active and inactive calls. Rule for the calls: active = growth percent below 10; inactive = the rest.
# Tested on: SR leukemia
# Assay: NCI-60 one-dose screen, 48 h (100 = growth as untreated, 0 = no growth, -100 = all killed)
# Conditions: 10 µM unless noted
row,SMILES,growth
1,CCN(CC)C(=O)O/N=C(/C)c1ccccc1,104%
2,C=C1C(=O)O[C@H]2[C@H]1CC/C(COC(=O)NCc1ccc(Cn3c(=O)sn(CCCl)c3=O)cc1)=C\CC[C@@]1(C)O[C@@H]21,5.35% (active)
3,COc1ccc2c(c1)sc1nc(-c3ccccc3)c(-c3cccc4ccccc34)n12,10.5%
4,c1ccc(-c2nnn(-c3ccccc3)n2)cc1,89%
5,CC(C)N(C(=S)SSC(=S)N(C(C)C)C(C)C)C(C)C,105%
6,Cc1ccc2c(C)c3c(ccc4ccccc43)c[n+]2c1,58.2%
7,O=C(N/N=C/c1ccc([N+](=O)[O-])cc1)c1ccccc1Nc1ccnc(C(F)(F)F)c1,99.6%
8,CC(C)CC1NC(=O)C(CC(C)C)N(CO)C1=O (centres undefined),96.4%
9,Cc1ccccc1C1CC(=O)c2ccccc2C1C (centres undefined),78.7%
10,O=C1/C(=C/N2N=C(c3ccc(Cl)cc3)CC2c2ccccc2O)SC(=S)N1c1cccc(C(F)(F)F)c1 (centres undefined),42%
11,CN(C)CC(=O)c1ccc2cc(Br)c3ccccc3c2c1,13.4%
12,CCN(C(=O)CCl)C(C)(C)C(SSSC(c1ccc(Cl)cc1)C(C)(C)N(CC)C(=O)CCl)c1ccc(Cl)cc1 (centres undefined),17.6%
13,COc1ccc(NC(=O)Cn2c(=O)sc3c(-c4ccc(Cl)cc4)cc(-c4ccc(Cl)cc4)nc32)cc1,63.3%
14,COc1cccc(/C=N\Nc2ccc([N+](=O)[O-])cn2)c1O,48.3%
15,CCN(CC)CC(=O)Nc1c(C)cc(C(=O)NN)cc1C,88.7%
16,CCCC(CCC)(C(N)=O)C(=O)O,111%
17,COc1cnc2c(c1)C(=O)c1c-2n(CCCNC(C)C)c(=O)c2cc(Cl)ccc12,-52.1% (active)
18,Cc1nn(-c2cccc(Cl)c2)c(C)c1N=Nc1ccc(Br)cc1,92.7%
19,CCCCCCCCCCCCNC(=O)N[C@H](C(=O)N[C@H]1/C=C/OCCNC(=O)/C=C/[C@H](C(C)C)NC1=O)C(C)C,29%
20,Cc1ccc(C(CN(C)C)C(=O)c2ccccc2)cc1 (centres undefined),-29.2% (active)

row,SMILES,growth
1,CCCCCCCCCCCCCCCCCC(=O)[O][Sn]([CH2]CCC)([CH2]CCC)[CH2]CCC,15.8%
2,Cc1c2c(cc3c1[nH]c1ccccc13)C=NCC2,64.1%
3,COc1ccc(C(=O)C(CN(C)C)c2ccc(OC)cc2)cc1 (centres undefined),0.837% (active)
4,CC(=O)O[C@H]1CC[C@]2(C)[C@H]3CC=C4[C@@H]5CC(C)(C)CC[C@]5(C(=O)OCC(COC(=O)C(Cl)Cl)(COC(=O)C(Cl)Cl)NC(=O)C(Cl)Cl)CC[C@@]4(C)[C@]3(C)CC[C@H]2C1(C)C,60.3%
5,COc1ccc2c(c1)C1=NN(C(=O)CO)[C@H](c3ccc(OC(F)(F)F)cc3)[C@@H]1CC2,69.2%
6,COc1ccc(Cl)cc1Nc1nc(C(F)(F)F)ccc1C(=O)NN,1.9% (active)
7,CC(C)c1cccc(C#N)c1,97.1%
8,COc1ccc2nc3ccccc3c(NCc3ccc(C)cc3)c2c1,-12.7% (active)
9,CS(=O)(=O)c1ccc(C(=O)N/N=C/c2ccccc2Cl)cc1,92.5%
10,CC(C)(C)c1ccc(C(=O)Nc2sc3cc(O)ccc3c2C(N)=O)cc1,33.7%
11,COc1cc(/C=C\c2cc(/C=C\c3ccc(O)c(OC)c3)n(C(=O)Nc3ccc(C(F)(F)F)cc3)n2)ccc1O,13.2%
12,CCOC(=O)c1cc(N)nc2ccccc12,102%
13,CCSCC1CC(O)(c2ccccc2)C(c2ccccc2)C(c2ccc(F)cc2)O1 (centres undefined),1.33% (active)
14,CN1C2CCC1/C(=C\c1ccc(Cl)cc1)C(=O)/C2=C/c1ccc(Cl)cc1,24.5%
15,CCOC(=O)C1=C(C)NC(=S)NC1c1ccccc1 (centres undefined),94.3%
16,C=C1C(=O)O[C@H]2[C@H]1CC/C(COC(=O)N[C@@H](Cc1c[nH]c3ccccc13)C(=O)OC)=C\CC[C@@]1(C)O[C@@H]21,3.24% (active)
17,Cc1nc(N)nc2c1CCC(Nc1ccccc1)S2 (centres undefined),59.2%
18,COc1cc(OC)c2sc(-c3ccc(-n4cncc4-c4ccc(OC)c(N)c4)cc3)nc2c1,73.8%
19,COc1cc(OC)cc(-c2ccc(-c3ccc(C(=N)N)s3)s2)c1,-47.3% (active)
